We go through 31 compounds from PubChem BioAssay AID779 (Sanford-Burnham Center for Chemical Genomics, 2007).

Values without a mark were called inactive. How the calls were made is not given here.

This assay in a line: placental alkaline phosphatase inhibitors, dose response, counter-screen, biochemical, colorimetric (AID 779). The following applies: PLAP counter-screen, colorimetric OD read-out.
For the compound `Cc1cc(C)c2nc(N3CCCN(C(=O)c4ccco4)CC3)c(C#N)cc2c1`, the IC50 (commonly the midpoint of a concentration-inhibition curve) was above 50 µM.

With `COc1cc(/C=C2\SC(=S)N(Nc3ncc(C(F)(F)F)cc3Cl)C2=O)cc(OC)c1OC`, the IC50 is above 50 µM.

`COc1ccc(N(C(=O)c2ccco2)S(=O)(=O)c2cc(Cl)c(Cl)cc2Cl)cc1`: the IC50 is above 50 µM.

For `CCn1nc(-c2ccccc2)c2nc3ccccc3nc21`, the IC50 is above 50 µM.

In the case of `CCCCn1nc(-c2ccccc2)c2nc3ccccc3nc21`, the IC50 is above 50 µM.

As for `Cc1c(NC(=O)CCN2C(=O)c3ccccc3C2=O)c(=O)n(-c2ccccc2)n1C`, the IC50 is above 50 µM.

On to `CC1Cc2ccccc2N1Cc1nc2cc(C(F)(F)F)ccc2c(=O)[nH]1` (stereo unspecified), for which the IC50 was above 50 µM.

For the compound `CCSc1nnc(NC(=O)C(C(F)(F)F)C(F)(F)F)s1`, the IC50 is above 50 µM.

With `Cc1nc(C)c(C(=O)Nc2nc3c(C)cccc3s2)o1`, the IC50 is above 50 µM.

Regarding `CSc1nc(SCCO)c2sc3nc(-c4ccco4)c4c(c3c2n1)CC(C)(C)OC4`, the IC50 was above 50 µM.

Regarding `CCN(CC)C(=O)CSc1nc2cc(OC)c(OC)cc2c(=O)n1Cc1ccc(Cl)cc1`, the IC50 is above 50 µM.

In the case of `CCSc1nnc(-c2sc3nnc(-c4ccccc4)c(-c4ccccc4)c3c2N)o1`, the IC50 was above 50 µM.

Regarding `CCOC(=O)c1c(NC(C)=O)sc2c1CCC(C=O)=C2Sc1ccccc1`, the IC50 was above 50 µM.

`CC(=O)Nc1ccc(NC2=Nc3ccccc3N3C2=Nc2c(c(C)nn2-c2ccccc2)C3c2ccccc2)cc1` (stereo unspecified): the IC50 was above 50 µM.

In the case of `CCn1c(COc2ccccc2C)nnc1SCC(=O)Nc1cc(C)on1`, the IC50 was above 50 µM.

`CCSC1=N/C(=C\c2ccc(-c3ccccc3[N+](=O)[O-])o2)C(=O)S1`: the IC50 is above 50 µM.

Regarding `COc1ccc2oc(/C=C/N(C)C)c(C(=O)c3ccc(Cl)cc3)c2c1`, the IC50 was above 50 µM.

Regarding `O=C1/C(=C\c2ccco2)SC(=S)N1Cc1ccccc1`, the IC50 is above 50 µM.

For the compound `CCc1cccc2c(C(=O)CSc3nnc(-c4ccoc4C)n3C)c[nH]c12`, the IC50 was above 50 µM.

As to `O=C(/C=C/c1ccccc1)c1cc(Br)ccc(=O)c1O`, the IC50 is above 50 µM.

Turning to `CCCn1nc(-c2ccccc2)c2nc3ccccc3nc21`, the IC50 is above 50 µM.

Take `COC(=O)CSc1nc(-c2ccccc2)cc(-c2ccco2)c1C#N`: the IC50 is above 50 µM.

With `O=C1CCCC2=C1C(c1ccco1)Nc1ccc3ccccc3c12` (stereo unspecified), the IC50 is above 50 µM.

In the case of `C=CCn1c(SCC(=O)Nc2ncc(Cc3cc(C(F)(F)F)ccc3Cl)s2)nnc1-c1ccncc1`, the IC50 was above 50 µM.

For `CC(C)C1Cc2c(C#N)c(N)sc(=S)c2CO1` (stereo unspecified), the IC50 was above 50 µM.

Consider `Cc1cc2cc(CNC(=O)c3ccc(S(=O)(=O)N4CCCCC4)cc3)ccc2n1C`, for which the IC50 was above 50 µM.

For the compound `COc1cc(NC(=O)c2ccc(COCC(F)(F)F)cc2)cc(OC)c1OC`, the IC50 was above 50 µM.

Take `Oc1c(C=C2N=c3ccccc3=N2)sc(=S)n1-c1ccc(F)cc1`: the IC50 was above 50 µM.

Turning to `CCCCCCOC(=O)C(C#N)c1nc2ccccc2nc1N1CCN(CC)CC1` (stereo unspecified), the IC50 was above 50 µM.

In the case of `CCOC(=O)C1=C(c2ccccc2)N=c2s/c(=C\c3cc(OC)c(OC)c(OC)c3)c(=O)n2C1c1cccs1` (stereo unspecified), the IC50 is above 50 µM.

`c1ccc(-c2cn3nc(-c4ccccc4)c(-c4ccccc4)nc3n2)cc1`: the IC50 was above 50 µM.
